We go through 14 compounds from PubChem BioAssay (NCI).

SMILES strings stand for the structures. Compounds without any hit were thinned out: in the full panel of roughly 83,000, 20% have a hit.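 Testing used 96-well plates and a 48-hour single-concentration exposure. Example: -40 means 40% of the starting cells died.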 Values without a mark were called inactive. The source made the active and inactive calls. The calls were made as follows: active = growth percent below 10; inactive = the rest.

Test systems include HCT-15 colon; HT29 colon; SNB-75 CNS; SNB-19 CNS; U251 CNS; PC-3 prostate; SK-MEL-5 melanoma; UACC-62 melanoma; LOX IMVI melanoma; SK-MEL-28 melanoma.
Assay in all cases: NCI-60 one-dose screen, 48 h (100 = growth as untreated, 0 = no growth, -100 = all killed)
Conditions in all cases: 10 µM unless noted

As for `COc1ccc(-c2nc3ccccc3n3cccc23)cc1`, the growth was 142% in the assay on HCT-15 colon; 107% with HT29 colon; 107% in the assay with SNB-75 CNS; 140% in the assay on SNB-19 CNS; 100% in the assay on U251 CNS; 78.6% in the assay with PC-3 prostate. Further, the growth with SK-MEL-5 melanoma was 99%; with UACC-62 melanoma it was 88.3%; in the assay on LOX IMVI melanoma, 90%; in the assay with SK-MEL-28 melanoma, 111%.

In the case of `COc1ccc2nc(-c3ccc(-c4noc(-c5ccc(Cl)cc5)n4)cc3)[nH]c2c1`, the growth with HCT-15 colon was 75.8%; in the assay with HT29 colon, 82%; in the assay with SNB-75 CNS, 31.8%; in the assay with SNB-19 CNS, 95.6%; with U251 CNS, 78.2%; in the assay on PC-3 prostate, 67.1%. The growth was 78.8% with SK-MEL-5 melanoma, 58.3% in the assay with UACC-62 melanoma, 57.3% with LOX IMVI melanoma and 79.7% with SK-MEL-28 melanoma.

Take `COc1ccc2c(c1)OC1=C(C(=O)OC1)C2c1cc(OC)c2c(c1)OCCO2` (stereo not given): the growth with HCT-15 colon was 12.8%; with HT29 colon, 5.47% (active); in the assay on SNB-75 CNS, 30%; in the assay on SNB-19 CNS, 38.8%; with U251 CNS, 20.5%; with PC-3 prostate it was 25.6%. The growth in the assay with SK-MEL-5 melanoma was -17.7% (active); in the assay on UACC-62 melanoma, 36.3%; in the assay on LOX IMVI melanoma, 21.3%; in the assay on SK-MEL-28 melanoma, 45.4%.

Turning to `CCCCCCCCCCCCCC1=NC(C)(C)CN1C(C)C`, the growth with HCT-15 colon was -65.1% (active); in the assay with HT29 colon, -57.5% (active); in the assay on SNB-75 CNS, -41.1% (active); with SNB-19 CNS, 28.9%; in the assay with U251 CNS, -63.5% (active); with PC-3 prostate, -37.6% (active). Also, the growth was -86.7% (active) with SK-MEL-5 melanoma, -70.8% (active) in the assay on UACC-62 melanoma, -74.1% (active) in the assay with LOX IMVI melanoma and -73% (active) with SK-MEL-28 melanoma.

With `COc1ccc2nc3ccccc3c(NCc3ccc(C)cc3)c2c1`, the growth in the assay on HCT-15 colon was 11.4%; in the assay on HT29 colon, 1.23% (active); in the assay with SNB-75 CNS it was 46.6%; in the assay on SNB-19 CNS, 29.2%; with U251 CNS it was 15.3%; with PC-3 prostate, 11.4%. Further, the growth is 34.4% with SK-MEL-5 melanoma, 55.7% in the assay on UACC-62 melanoma, -6.01% (active) in the assay with LOX IMVI melanoma and 66.4% in the assay on SK-MEL-28 melanoma.

Regarding `CCCCOc1nc2ccc(C)cc2cc1/C=C/C(=O)/C=C(O)/C=C/c1cc2cc(C)ccc2nc1OCCCC`, the growth with HCT-15 colon was 110%; in the assay on HT29 colon it was 101%; with SNB-75 CNS it was 92.7%; in the assay with SNB-19 CNS, 96.2%; in the assay with U251 CNS, 88.3%; in the assay with PC-3 prostate it was 99%. Besides, the growth in the assay with SK-MEL-5 melanoma was 105%; in the assay on UACC-62 melanoma it was 87.6%; in the assay with LOX IMVI melanoma it was 91.6%; with SK-MEL-28 melanoma, 107%.

For the compound `COc1ccc(/C=C(\C#N)c2cc(OC)c(OC)c(OC)c2)cc1`, the growth in the assay on HCT-15 colon was 15.2%; with HT29 colon, 6.29% (active); with SNB-75 CNS, 30.3%; in the assay with SNB-19 CNS, 43%; in the assay with U251 CNS, 15.4%; in the assay with PC-3 prostate, 28%. The growth in the assay with SK-MEL-5 melanoma was -37.4% (active); in the assay with UACC-62 melanoma, 36.2%; in the assay with LOX IMVI melanoma, 27%; with SK-MEL-28 melanoma, 56.6%.

For `CCSc1cnnc2ccccc12`, the growth in the assay on HCT-15 colon was 105%; in the assay with HT29 colon, 106%; in the assay on SNB-75 CNS it was 89.3%; with SNB-19 CNS, 106%; in the assay on U251 CNS it was 102%; in the assay on PC-3 prostate, 104%. Besides, the growth in the assay with SK-MEL-5 melanoma is 107%; in the assay on UACC-62 melanoma, 102%; in the assay with LOX IMVI melanoma it was 103%; in the assay with SK-MEL-28 melanoma, 107%.

On to `COc1cnc2c(c1)C(=O)c1c-2n(CCCN2CCN(C)CC2)c(=O)c2cc(Cl)ccc12`, for which the growth in the assay with HCT-15 colon is 41.8%; with HT29 colon, -60.6% (active); in the assay with SNB-75 CNS, 38.7%; in the assay with SNB-19 CNS, 46.3%; with U251 CNS, 45.4%; in the assay on PC-3 prostate, 40.5%. Further, the growth with SK-MEL-5 melanoma is 65.4%; in the assay with UACC-62 melanoma it was -49% (active); with LOX IMVI melanoma, 38.2%; with SK-MEL-28 melanoma, -53.8% (active).

Take `O=S1(=O)NCCCN1CCNc1nccc(-c2c(-c3cccc(O)c3)nc3sccn23)n1`: the growth in the assay with HCT-15 colon is 95.5%; with HT29 colon, 56.2%; in the assay with SNB-75 CNS, 37.9%; in the assay on SNB-19 CNS, 119%; in the assay on U251 CNS, 77.4%; with PC-3 prostate, 106%. Besides, the growth in the assay on SK-MEL-5 melanoma was 74.2%; with UACC-62 melanoma, -6.85% (active); in the assay on LOX IMVI melanoma it was 20.1%; with SK-MEL-28 melanoma, 24%.

Regarding `COc1cc(NCC(O)CN(CC(C)C)CC(C)C)c2ncccc2c1` (stereo not given), the growth in the assay with HCT-15 colon is 80.1%; in the assay with HT29 colon it was 77.9%; with SNB-75 CNS it was 82.8%; in the assay with SNB-19 CNS, 90.1%; in the assay on U251 CNS, 80.7%; with PC-3 prostate, 58.6%. Moreover, the growth was 86.1% in the assay with SK-MEL-5 melanoma, 76.9% with UACC-62 melanoma, 83.6% in the assay on LOX IMVI melanoma and 75.3% with SK-MEL-28 melanoma.

Regarding `COc1cc([N+](=O)[O-])cc(OC)c1OC`, the growth with HCT-15 colon was 107%; in the assay on HT29 colon, 96%; in the assay with SNB-75 CNS, 92.2%; in the assay with SNB-19 CNS, 114%; with U251 CNS, 106%; in the assay on PC-3 prostate it was 94.9%. Moreover, the growth in the assay with SK-MEL-5 melanoma was 113%; in the assay on UACC-62 melanoma, 101%; with LOX IMVI melanoma, 100%; with SK-MEL-28 melanoma it was 104%.

On to `S=C(Cc1ccccc1)N1CCN(c2ccccc2Cl)CC1`, for which the growth in the assay with HCT-15 colon is 106%; with HT29 colon, 100%; in the assay with SNB-75 CNS, 96.8%; in the assay with SNB-19 CNS, 116%; with U251 CNS it was 99.2%; in the assay on PC-3 prostate, 86.6%. In addition, the growth is 90.9% in the assay with SK-MEL-5 melanoma, 86.2% with UACC-62 melanoma, 105% in the assay on LOX IMVI melanoma and 119% with SK-MEL-28 melanoma.

On to `COc1cc(/C=C2\CN(C(=O)OC(C)(C)C)C/C(=C\c3ccc(O)c(OC)c3)C2=O)ccc1O`, for which the growth in the assay with HCT-15 colon is 98.4%; with HT29 colon it was 96.5%; with SNB-75 CNS, 94.8%; in the assay with SNB-19 CNS it was 87.3%; in the assay on U251 CNS it was 92.9%; in the assay with PC-3 prostate it was 81.7%. The growth in the assay on SK-MEL-5 melanoma was 93.4%; with UACC-62 melanoma, 82.4%; with LOX IMVI melanoma it was 92.4%; in the assay on SK-MEL-28 melanoma it was 111%.
